# Data reported in PubChem BioAssay AID624298 (National Center for Advancing Translational Sciences (NCATS), 2012).
# Inconclusive results are not listed. The source made the active and inactive calls. Calls come from the whole dose curve; as a rule, active = well fitted activation curve with a large enough effect; inconclusive = small, poorly fitted or top-dose-only effect; inactive = no such curve, though single readings can be large or run the other way.
# Experiment: Activators of T cell receptors: Hit Validation; for activation: 0% is about no effect
# Conditions: primary human leukocytes, cytokine release by HTRF, 48 h, TCR-stimulated with anti-CD3 beads; series mostly up to 46.1 µM; activation: at the top concentration
# Procedure, shortened: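 Readout is IL-2 secretion by HTRF, measured after 48 hr in which primary human leukocytes received compound together with a-CD3 beads as the only TCR stimulus.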
# Potency is the fitted concentration of half-maximal effect.
Structure (SMILES),activation,Potency
O=C(Cc1cccs1)Nc1ccc(F)c(S(=O)(=O)N2CCOCC2)c1,10.4% (inactive),
COc1ccc(S(=O)(=O)Nc2ccc3cn[nH]c3c2)cc1[N+](=O)[O-],-4.82% (inactive),
CN(C)c1ccc(NC(=O)COC(=O)CNC(=O)c2cccs2)cc1,-40.9% (inactive),
O=C(CCCN1CCC(C(=O)c2ccc(F)cc2)CC1)c1ccc(F)cc1,-2.18% (inactive),
C/C(=N\NC(=O)COc1ccc([N+](=O)[O-])cc1)c1ccco1,11.5% (inactive),
Cc1cccc(NC(=O)c2sc3nc(N)c(C#N)cc3c2N)c1,2.08% (inactive),
CC1(NC(=O)CCNC(=O)c2ccc(C(C)(C)C)cc2)CCS(=O)(=O)C1 (configuration not stated),6.9% (inactive),
NC(=O)c1ccccc1,-2.92% (inactive),
CC(=O)Nc1ccc(C(=O)OCC(=O)N(c2ccccc2)C2CCS(=O)(=O)C2)cc1 (configuration not stated),4% (inactive),
COc1cc(C(=O)Nc2ccn(C)n2)ccc1OC(F)F,6.29% (inactive),
C=C(C)C(=O)OCC(C)C,1.15% (inactive),
COc1cc(C)c(NC(=S)NCCCN2CCOCC2)cc1OC,13.1% (inactive),
Cc1[nH]c2ccccc2c1C(=O)COc1ccccc1F,1.15% (inactive),
CC(C)NC(=O)CCCn1c(=S)[nH]c2cc3c(cc2c1=O)OCO3,1.07% (inactive),
Cn1c(=O)c2c(ncn2CC(O)CO)n(C)c1=O (configuration not stated),7.71% (inactive),
COc1ccc(C(=O)c2sc3nc(C)cc(-c4cccs4)c3c2N)cc1OC,9.06% (inactive),
CCCCCCC[C@@H](C/C=C/CCC(=O)N(C)C/C(=C/Cl)C/C(=C\C(=O)N1CC(OC)=CC1=O)OC)OC,,996 nM (active)
COc1cc(NC(=O)CN2CCN(S(=O)(=O)/C=C/c3ccccc3)CC2)cc(OC)c1OC,3.25% (inactive),
CCOC(=O)c1sc(NC(=O)C2CC(=O)N(c3ccc4c(c3)OCCO4)C2)nc1C (configuration not stated),-1.08% (inactive),
N#Cc1ccccc1Sc1ccccc1C(=O)OCC(=O)NC12CC3CC(CC(C3)C1)C2,5.04% (inactive),
CCN(CC(=O)Nc1c(F)cccc1F)C(=O)C1CCN(S(=O)(=O)c2ccccc2C(=O)OC)CC1,-0.863% (inactive),
O=C1/C(=C/c2cccnc2)SC(=S)N1Cc1ccco1,8.63% (inactive),
O=C1N/C(=C/c2cccs2)C(=O)N1Cc1ccc(Br)cc1,-6.9% (inactive),
CCOc1ccc(/C=N/NC(=O)c2ccc(O)cc2)cc1CN1CC2CC(C1)c1cccc(=O)n1C2 (configuration not stated),14.2% (inactive),
CCOC(=O)C1CCN(C(=O)c2cccc(S(=O)(=O)N3CCc4ccccc43)c2)CC1,4.53% (inactive),
COc1ccccc1CC(=O)NNC(=O)CN(C)S(=O)(=O)c1ccc(Cl)cc1,2.12% (inactive),
C[C@@H]1O[C@@H](O[C@H]2[C@H](Oc3cc(O)c4c(c3)O[C@H](c3ccc(O)cc3)CC4=O)O[C@H](CO)[C@@H](O)[C@@H]2O)[C@H](O)[C@H](O)[C@H]1O,-5.16% (inactive),
